Among all 360,000 compounds or so, about 340 (0.094%) were called active. This is one part of a sample in which actives are shown more often than they occur. A number with no mark means an inactive call. Rule as the data show it: active = inhibition above about 40%; inconclusive = no clear call, values can overlap the other calls; inactive = below that.

As usually defined, the inhibition is the relative decrease from the control value, in per cent.

The assay has as its system 7,8-diaminopelargonic acid synthase BioA (Mycobacterium tuberculosis). The assay can be described thus: M. tuberculosis BioA enzyme inhibitors, primary screen, biochemical, plate reader, single point, HTS (AID 602481). Conditions: purified M. tuberculosis BioA enzyme, at 9.99 µM, hits give high values.
Take `CO[C@H]1CN(C)C(=O)c2ccc(NC(C)=O)cc2OC[C@@H](C)NC[C@H]1C`: the inhibition is -1.23%.
The same measure for `COc1ccc(C(=O)N(C)Cc2ccc(OC)c(OC)c2OC)cc1S(=O)(=O)N1CCOCC1`: -0.32%.
Regarding `O=C(NCC[C@@H]1CC[C@H](NS(=O)(=O)c2cccc(F)c2)[C@H](CO)O1)c1cnccn1`, the inhibition is 2.18%.
The same measure for `CC1CC(C)CN(C(=O)CSc2nnc(CSc3ncccn3)n2C)C1` (stereo not drawn): 0.828%; for `COc1c(C=O)c(CCN(C)C(=O)c2ccc(F)cc2)cc2c1OCO2`: 48.4% (active).
The value for `CC(C)(C)S(=O)N1Cc2cc(C(=O)O)nc(-c3cccc(-c4cc5ccccc5o4)c3)c2[C@@H]1CCO` (stereo partly drawn) was -0.446%; that for `S=C1NC(c2ccccc2)=NCN1c1ccc(Br)cc1` was 0.0265%.
For `CN(C)CC(=O)Nc1ccc2c(c1)[C@H]1C[C@@H](CC(=O)NCc3ccc(Cl)cc3)O[C@@H](CO)[C@H]1O2`, the inhibition was 0.123%.
Consider `C[C@H](CO)N1C[C@H](C)[C@@H](CN(C)C)Oc2ccc(NS(=O)(=O)c3cccs3)cc2C1=O`, for which the inhibition was 2.81%.
As for `CN1CCC(=NNC(=O)c2ccc(N(Cc3ccc(Cl)cc3)S(C)(=O)=O)cc2)CC1`, the inhibition is -0.516%.
The same measure for `C[C@@H]1CN([C@H](C)CO)C(=O)Cc2cc(NC(=O)CCCCCC(=O)Nc3ccccc3N)ccc2O[C@H]1CN(C)S(=O)(=O)c1ccc(F)cc1`: 0.122%.
`Cc1n[nH]c(=O)n1-c1ccc(Oc2ccccc2)cc1`: the inhibition was -2.98%.
The value for `CCn1c(SCc2cccc(C(=O)O)c2)nnc1-c1ccc(Cl)cc1` was 1.6%.
On to `CCC(=O)N1[C@H](CO)[C@@H]2c3ccccc3N(S(=O)(=O)c3ccccc3C)C[C@@H]21`, for which the inhibition was -6.45%.
In the case of `O=C(NCC1CC1)[C@@H]1[C@@H](CO)[C@@H]2Cn3c(ccc(-c4ccccc4)c3=O)[C@H]1N2Cc1nccs1`, the inhibition is 0.617%.
The value for `CN(C)CC(=O)N1CCCCN2[C@@H](CO)[C@H](c3ccc(-c4cccnc4)cc3)[C@@H]2C1` was 0.035%; that for `COc1cc(OC)cc(-c2nc3nc(C)c(CCC(=O)NCc4ccco4)c(C)n3n2)c1` was -1.9%; that for `CCNC(=O)Nc1ccc2c(c1)C(=O)N(C)[C@@H]1CC[C@@H](CC(=O)NCCOC)O[C@@H]1CO2` was 0.346%.
For `O=S(=O)(N[C@@H]1CC[C@H](CCn2cc(-c3ccccc3F)nn2)O[C@H]1CO)c1ccc(F)cc1`, the inhibition was 1.57%.
The value for `O=C(C[C@H]1CC[C@H](NC(=O)c2ccc3c(c2)OCO3)[C@H](CO)O1)NCc1ccc(Oc2ccccc2)cc1` was 2.15%; that for `COc1ccc(NC(=O)N(C)C[C@H]2OCCCC[C@@H](C)Oc3ccc(NC(=O)Nc4ccc5c(c4)OCO5)cc3C(=O)N([C@H](C)CO)C[C@@H]2C)cc1` was -1.28%; that for `O=c1[nH]c(N2CCN(Cc3ccc4c(c3)OCO4)CC2)nc2c1CCCC2` was 71.1% (active).
The value for `Cc1ccc(S(=O)(=O)N(C)C[C@@H]2Oc3c(NC(=O)C4CC4)cccc3C(=O)N([C@H](C)CO)C[C@@H]2C)cc1` was -0.903%.
For `O=C(c1ccccc1)N1CC[C@H]2[C@H](CO)Nc3ccc(-c4ccc(F)cc4)cc3[C@H]21`, the inhibition is -4.36%.
With `O=C(Nc1cccc(F)c1)N1CCCCN2[C@H](CO)[C@H](c3ccc(C#CC4CC4)cc3)[C@@H]2C1`, the inhibition is 10.9%.
With `C[C@H]1CN([C@@H](C)CO)S(=O)(=O)c2ccc(C#Cc3ccccc3)cc2O[C@H]1CN(C)S(=O)(=O)c1cn(C)cn1`, the inhibition was 0.612%.
Regarding `C[C@@H]1CN([C@H](C)CO)C(=O)c2cc(NC(=O)NC3CCCCC3)ccc2O[C@@H](C)CCCCO[C@H]1CN(C)S(C)(=O)=O`, the inhibition is 1.27%.
The value for `Cc1ccccc1S(=O)(=O)N1[C@H](CO)[C@@H](c2ccc(-c3ccccc3)cc2)[C@@H]1C#N` was -1.28%.
Regarding `C[C@@H]1CN([C@@H](C)CO)C(=O)c2cc(NC(=O)CCCN(C)C)ccc2O[C@@H](C)CCCCO[C@H]1CN(C)C(=O)Nc1cccc2ccccc12`, the inhibition is -0.656%.
Consider `CCCc1cn(CC[C@@H]2CC[C@@H](NC(=O)CCN3CCCCC3)[C@H](CO)O2)nn1`, for which the inhibition is -2.51%.
As for `O=C(C[C@@H]1C[C@H]2c3cc(NC(=O)CC4CC4)ccc3O[C@H]2[C@@H](CO)O1)NCc1ccc2c(c1)OCO2`, the inhibition was -1.7%.
In the case of `CC(=O)OCC(=O)C1(O)CCC2C3CC(C)C4=CC(=O)CCC4(C)C3C(O)CC21C` (stereo not drawn), the inhibition is -0.825%.
Consider `Cc1nc2nc(SCC(=O)NCc3ccco3)nn2c(C)c1Cc1ccccc1`, for which the inhibition is 45.5% (active).
The same measure for `C[C@H](CO)N1C[C@H](C)[C@@H](CN(C)S(=O)(=O)c2ccccc2)OCCCC[C@H](C)Oc2ccc(NC(=O)NC3CCCCC3)cc2C1=O`: -0.429%; for `C[C@@H]1CN([C@@H](C)CO)C(=O)Cc2cc(NC(=O)CCCCCC(=O)Nc3ccccc3N)ccc2O[C@H]1CN(C)Cc1ccc(Cl)c(Cl)c1`: -3.74%.
Regarding `Cc1c(OC(C)C(=O)NCC2CCC(C(=O)O)CC2)ccc2c1oc(=O)c1ccccc12` (stereo not drawn), the inhibition was 43.7% (active).
Take `C[C@@H]1CN([C@@H](C)CO)S(=O)(=O)c2ccc(-c3cncnc3)cc2O[C@@H]1CN(C)C(=O)C1CC1`: the inhibition is -2.8%.
For the molecule `Cc1ccc(S(=O)(=O)N(C)C[C@@H]2Oc3ccc(NS(=O)(=O)c4ccc(F)cc4)cc3CC(=O)N([C@@H](C)CO)C[C@H]2C)cc1`, the inhibition is 2.21%.
As for `COc1ccc(S(=O)(=O)N2C[C@@H](O)COC[C@H]3O[C@@H](CC(=O)NCCN4CCCCC4)CC[C@@H]32)cc1`, the inhibition was -1.77%.
The same measure for `CCCN1[C@H](C(=O)NCC)[C@@H](CO)[C@@H]2Cn3c(ccc(C4=CCCC4)c3=O)[C@@H]21`: -0.389%; for `COCCN(C[C@H]1[C@H](c2ccccc2)[C@@H](CO)N1C(C)=O)C(=O)c1cccnc1`: 4.64%.
The value for `C[C@H](CO)N1C[C@H](C)[C@H](CN(C)Cc2cccc(C(=O)O)c2)Oc2ncc(-c3ccccc3F)cc2C1=O` was -3.23%.
In the case of `C[C@H](CO)N1C[C@H](C)[C@@H](CN(C)Cc2ccccc2)Oc2ccc(NC(=O)CCCN(C)C)cc2C1=O`, the inhibition is -2.64%.
Consider `CC(C)NC(=O)Nc1ccc2c(c1)C(=O)N([C@H](C)CO)C[C@H](C)[C@@H](CN(C)S(C)(=O)=O)OCCCC[C@@H](C)O2`, for which the inhibition is -1.93%.
For the molecule `Cc1ccc(S(=O)(=O)Nc2cccc3c2O[C@@H](CN(C)S(=O)(=O)c2cccs2)[C@@H](C)CN([C@@H](C)CO)C3=O)cc1`, the inhibition was 1.64%.
In the case of `CC(C)NC(=O)N1[C@@H]2CN(C(=O)C3CCCCC3)c3ccccc3[C@@H]2[C@@H]1CO`, the inhibition is -4.4%.
On to `CN1C(=O)c2cc(NC(=O)c3cccc(F)c3)ccc2OC[C@H]2O[C@@H](CC(=O)NCc3ccccc3Cl)CC[C@@H]21`, for which the inhibition was 0.94%.
With `CO[C@@H](CN(C)S(=O)(=O)c1ccccc1)[C@@H](C)CN(Cc1ccccc1Cl)[C@H](C)CO`, the inhibition was -0.143%.
On to `C[C@H]1CN([C@@H](C)CO)C(=O)c2cc(Br)cnc2O[C@H]1CN(C)CC1CCCC1`, for which the inhibition was -0.484%.
With `CCCOc1ccc2c3c(c(=O)oc2c1OCCC)CCC3`, the inhibition was 49.3% (active).
The same measure for `CC(C)Oc1ccc(CCc2n[nH]c(=S)n2Cc2ccccc2)cc1`: 0.782%; for `CCCN(C)C[C@@H]1Oc2ncc(C#CC3CC3)cc2C(=O)N([C@H](C)CO)C[C@H]1C`: -2.63%; for `Cc1ccc(Cc2c(C)nc3nc(SCC(=O)NCCN4CCOCC4)nn3c2C)cc1`: 53.9% (active).
In the case of `CC(C)Oc1ccc(Cc2n[nH]c(=S)n2Cc2ccccc2)cc1Cl`, the inhibition is 0.831%.
The value for `O=C(CC1CC1)N1[C@@H]2CN(S(=O)(=O)c3ccc(F)cc3)c3ccccc3[C@@H]2[C@@H]1CO` was 3.83%; that for `C[C@@H](O)C#Cc1ccc2c(c1)O[C@@H](CN(C)Cc1cccnc1)[C@@H](C)CN([C@@H](C)CO)S2(=O)=O` was 5.8%; that for `CC(C)C#Cc1cnc2c(c1)C(=O)N([C@@H](C)CO)C[C@@H](C)[C@@H](CN(C)C(=O)CN1CCOCC1)O2` was -1.21%.
For the molecule `COc1ccc(NC(=O)Nc2cccc3c2O[C@H](CN(C)S(=O)(=O)c2cn(C)cn2)[C@H](C)CN([C@@H](C)CO)C3=O)cc1`, the inhibition is 1.78%.
On to `CCOC(=O)N1CCN(Cc2nc3c(c(=O)n(C)c(=O)n3C)n2Cc2ccccc2)CC1`, for which the inhibition was 4.21%.
The value for `Cn1c(=O)c2c(nc(OCc3cccnc3)n2Cc2ccccc2)n(C)c1=O` was 69.8% (active).
For `C[C@H]1CN([C@@H](C)CO)C(=O)c2cc(C3=CCCC3)cnc2O[C@@H]1CN(C)Cc1cccnc1`, the inhibition was 4.42%.
On to `CO[C@@H]1CN(C)C(=O)c2cc(NC(=O)c3cnccn3)ccc2OC[C@@H](C)N(C(=O)C2CC2)C[C@@H]1C`, for which the inhibition is 9.9%.
For `C=CCn1c(SCc2c(C(=O)OC)sc(N)c2C(=O)OC)nnc1-c1ccc(Cl)cc1`, the inhibition was 51.8% (active).
In the case of `Cc1c(OC(C)C(=O)N[C@@H](Cc2ccccc2)C(=O)O)ccc2c3c(c(=O)oc12)CCCC3` (stereo partly drawn), the inhibition is 0.433%.
On to `COc1ccc2c3c(c(=O)oc2c1OCC(=O)C(C)(C)C)CCCC3`, for which the inhibition was 0.336%.
With `COc1ccccc1-c1n[nH]nc1C1=CC(=O)CC(C)(C)C1`, the inhibition was -1.72%.
The value for `C[C@@H]1CN([C@@H](C)CO)C(=O)c2cc(NS(=O)(=O)c3cn(C)cn3)ccc2O[C@@H](C)CCCCO[C@H]1CN(C)S(=O)(=O)c1cccs1` was 0.052%.
The value for `CC(C)CC#Cc1cnc2c(c1)C(=O)N([C@@H](C)CO)C[C@H](C)[C@@H](CN(C)Cc1ccccc1C(=O)O)O2` was -0.715%.
